Measured values published in PubChem BioAssay AID624481 (The Scripps Research Institute Molecular Screening Center, 2012).

Target: Prolyl endopeptidase-like (Mus musculus) (UniProt Q8C167)
Assay: mouse PREPL enzyme inhibition by screening hits – biochemical, gel-based competitive ABPP, fluorescence, HTS hits, PREPL inhibitor project (AID 624481)
Conditions: purified mouse PREPL, at 20 µM, stronger effect = higher value; in the data active = inhibition above about 50%; inactive = the rest

Chain of Prolyl endopeptidase-like (Mus musculus) (Q8C167 whole entry, looked up): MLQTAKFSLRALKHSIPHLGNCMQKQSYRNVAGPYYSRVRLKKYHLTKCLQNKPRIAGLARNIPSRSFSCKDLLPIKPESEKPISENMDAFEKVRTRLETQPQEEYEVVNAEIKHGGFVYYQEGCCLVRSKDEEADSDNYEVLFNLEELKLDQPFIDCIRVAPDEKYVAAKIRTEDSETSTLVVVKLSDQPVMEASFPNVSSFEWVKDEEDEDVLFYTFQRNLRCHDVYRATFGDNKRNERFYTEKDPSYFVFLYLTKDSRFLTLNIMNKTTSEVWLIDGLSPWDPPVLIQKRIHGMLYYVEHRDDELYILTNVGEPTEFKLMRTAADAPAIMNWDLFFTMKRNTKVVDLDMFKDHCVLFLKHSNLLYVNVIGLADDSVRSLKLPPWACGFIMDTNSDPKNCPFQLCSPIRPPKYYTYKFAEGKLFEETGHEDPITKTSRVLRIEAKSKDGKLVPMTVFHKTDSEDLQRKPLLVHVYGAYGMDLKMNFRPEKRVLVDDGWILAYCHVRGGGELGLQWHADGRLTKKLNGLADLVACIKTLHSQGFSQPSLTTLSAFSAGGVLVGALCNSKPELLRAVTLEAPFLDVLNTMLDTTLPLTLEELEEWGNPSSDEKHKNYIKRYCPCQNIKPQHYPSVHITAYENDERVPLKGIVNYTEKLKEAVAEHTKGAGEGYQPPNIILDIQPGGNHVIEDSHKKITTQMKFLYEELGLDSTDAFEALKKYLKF

inhibition, inactive:
Cc1ccc(C2CC(c3cccc(Cl)c3)n3nc(N)nc3N2)cc1 (configuration not stated) -71%, C#CCOCCOCCOCCNc1nc(N2CCN(C(=O)CCCCCCCCCCNC(=O)[C@H]([C@@H](C)CC)n3cc(CCCCN=C(N)N)nn3)CC2)nc(N2CCN(C(=O)CCCCCCCCCCNC(=O)[C@H](CO)n3cc(CCCCCN)nn3)CC2)n1 -38%, O=C(Nc1ccc2c(c1)OCCO2)c1cccc2nc3ccccc3nc12 -12%, CN(CC(=O)Nc1ccccc1Cl)C(=O)c1cccc(S(=O)(=O)N2CCN(Cc3ccccc3)CC2)c1 -6%, CSc1ccc2c(c1)N(CCC1CCCCN1C)c1ccccc1S2 (configuration not stated) -53%, Cc1noc(C)c1S(=O)(=O)N(C)C[C@H]1Oc2c(NC(=O)Nc3ccc(C(F)(F)F)cc3)cccc2C(=O)N([C@H](C)CO)C[C@@H]1C 9%, Cc1ccc(C2CC(c3cccc(C)c3)n3nc(N)nc3N2)cc1 (configuration not stated) -40%, C=CC[n+]1c(-c2ccc(Cl)cc2Cl)csc1Nc1ccc(NC(C)=O)cc1 -43%, O=c1cc(-c2ccc(O)c(O)c2)oc2cc(O[C@@H]3O[C@H](CO)[C@@H](O)[C@H](O)[C@H]3O)cc(O)c12 -12%, COc1ccc(CCNC(=O)c2cc3c(=O)n4cccc(C)c4nc3n(CCCN3CCOCC3)c2=N)cc1 -87%, CNc1oc(-c2ccccc2Cl)nc1P(=O)(c1ccccc1)c1ccccc1 10%, CN(C)c1ccc(NC(=O)c2ccc(Cn3cc([N+](=O)[O-])cn3)cc2)cc1 -9%, C[C@H](CO)N1C[C@H](C)[C@H](CN(C)Cc2ccccc2)Oc2c(NC(=O)Nc3ccc(F)cc3)cccc2C1=O -56%, CCc1ccc(CNc2ccc3c(c2)ncn3C(C)(C)C)cc1 -36%, Cc1cccn2c(=O)c3cc(C(=O)NCCc4ccccc4)c(=N)n(CCCn4ccnc4)c3nc12 -33%, CC(=NNc1nc2ccccc2[nH]1)c1cc2ccccc2o1 -17%, Nc1cc([N+](=O)[O-])cc2oc(-c3ccccc3)cc12 -25%, CN(C)CCc1cc2c(c3c1ccc1ccccc13)OCO2 -26%, COc1ccc2nc(C)cc(NN=Cc3cccc(OC)c3O)c2c1 -23%, CCN(CC)c1ccc(-c2sc(Nc3ccccc3)n[n+]2-c2ccc(F)cc2)cc1 -94%, C#CCOCCOCCOCCNc1nc(N2CCN(C(=O)[C@H](Cc3cc4ccccc4[nH]3)n3cc([C@@H](N)C(C)CC)nn3)CC2)nc(N2CCN(C(=O)[C@H](Cc3cc4ccccc4[nH]3)n3cc([C@@H](N)Cc4ccc(O)cc4)nn3)CC2)n1 (some centres not stated) -104%, COc1ccc(-[n+]2c(C)cc(/C=C3\Sc4ccccc4N3C)cc2C)cc1 -11%
